A selection: hits, their analogues and other compounds. The true share with any hit is near 2.6%.
AmpC inh no det – Promiscuous and Specific Inhibitors of AmpC Beta-Lactamase (assay without detergent). AID 585, 2007. AmpC nitrocefin hydrolysis, absorbance 480 nm, no detergent. Potency, µM (titrated, usually from 28.7 µM), inactives show at the top dose activity change, negative = inhibition. 71,000 compounds, 1.8% hits. P00811; also: % of control where 0% means no effect
Target sequence (P00811 whole entry, looked up): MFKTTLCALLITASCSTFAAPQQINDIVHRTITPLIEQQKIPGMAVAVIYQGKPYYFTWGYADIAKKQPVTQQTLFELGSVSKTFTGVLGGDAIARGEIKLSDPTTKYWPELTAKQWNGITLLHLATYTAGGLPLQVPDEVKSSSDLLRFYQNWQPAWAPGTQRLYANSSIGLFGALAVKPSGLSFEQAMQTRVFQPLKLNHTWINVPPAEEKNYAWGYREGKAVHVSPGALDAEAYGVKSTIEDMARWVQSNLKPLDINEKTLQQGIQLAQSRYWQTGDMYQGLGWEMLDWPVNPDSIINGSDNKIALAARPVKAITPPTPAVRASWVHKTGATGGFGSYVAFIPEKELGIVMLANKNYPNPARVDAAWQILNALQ
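AmpC in 20 mM phosphate buffer pH 7.0 was preincubated 15 min at room temperature with compounds. Nitrocefin (800 uM stock) was then added and hydrolysis followed at 480 nm every 20 s for 4 min.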
AmpC det inh – Promiscuous and Specific Inhibitors of AmpC Beta-Lactamase (assay with detergent); Potency, µM (titrated, usually from 28.7 µM), for the others: at the highest dose activity change, negative = inhibition; P00811; AID 584, 2007; 71,000 compounds, 0.09% hits; purified AmpC, nitrocefin hydrolysis with detergent; active = well fitted curve in the direction sought with a large enough effect; inconclusive = small, poorly fitted or top-dose-only effect; also: % is scaled to controls: 0 for no effect and ±100 for the full control effect
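E. coli AmpC (5.3 nM) in 20 mM phosphate pH 7.0 with 0.01% Triton X-100, preincubated 15 min RT with compound; nitrocefin (2 uL of 800 uM stock) hydrolysis followed by 480 nm absorbance every 20 s over 4 min.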
Anthrax LT inh – qHTS Assay for Anthrax Lethal Toxin Internalization; Cells, anthrax lethal toxin internalization, FRET ratio (460/530); Potency, µM (top dose mostly 40 µM), inactives show top-dose activity change, negative = inhibition, usual class: inhibitors; 70,000 compounds, 0.67% hits; also: % is scaled to controls: 0 for no effect and ±100 for the full control effect; nearly all actives have a fitted effect of over 50% in size
SmPrx2 inh – Schistosoma Mansoni Peroxiredoxins (Prx2) | Schistosoma mansoni peroxiredoxin 2 (Prx2) | AID 448, 2006 | 65,000 compounds, 0.07% hits | Potency, µM | S. mansoni Prx2 activity coupled to TGR/GSH (TGR is thioredoxin glutathione reductase), NADPH fluorescence loss, qHTS
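Enzyme mix: 100 uM NADPH, 25 nM TGR, 700 uM GSH, 50 nM Prx2 in 100 mM phosphate pH 7.4, 10 mM EDTA, 0.01% Tween-20. 15 min RT with compound; NADPH/GSH added, H2O2 starts reaction; NADPH fluorescence read 8 min.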
* = called active by the depositor; ? = inconclusive; . = no result shown; ! = repeats disagree; [ ] = remark or other dose. Unless noted, calls follow the shape of the full dose curve. Potency is read from the fitted curve at half-maximal effect.

SMILES	AmpC inh no det	AmpC det inh	Anthrax LT inh	SmPrx2 inh
Nc1c(S(=O)(=O)O)cc(S(=O)(=O)O)c2ccc(N=Nc3ccccc3)c(O)c12	-8%[5.75 µM]	-5%[5.75 µM]	0%[8 µM]	>57
O=C(COC(=O)c1cccc(NC(=O)c2ccco2)c1)c1ccc(Br)cc1	-24%	1%	13µM*	>57
COc1ccccc1OCC(=O)Nc1oc(-c2ccccc2)c(-c2ccccc2)c1C#N	-17%	-2%	-24%	>57
C=CCSc1nnc(NC(=O)CSc2nc3ccccc3o2)s1	10µM*[single pt active]	-3%	26%	>57
CCC(Cl)CC(Cl)C(Cl)C(Cl)C(Cl)C(C)Cl (stereo not given)	-18%	13%	2.5µM*	.
CCCCCCC#Cc1cc(OC)c(OC)cc1C(N1CC(C)c2ccccc21)N1CC(C)c2ccccc21 (stereo not given)	.	.	-1%[8 µM]	.
O=C1NC(=O)[C@]2(Cc3ccccc3N3CCN(c4ccccc4)CC32)C(=O)N1Cc1ccccc1 (stereo not given in full)	10µM*[single pt active]	2%	.	>57
CN[C@H]1[C@H]2[C@H]3CCN2C[C@@H]1O3	6%	1%	?	>57
Cn1c(Cn2c(=O)sc3ccccc32)nnc1SCC(=O)N1CCCc2ccccc21	4µM*[single pt active]	13%	-9%	>57
Clc1ccc(-n2nnnc2Sc2ncnc3sccc23)cc1	-8%	-5%	6.3µM*	?
O=C(NCCC1=CCCCC1)C1CCN(S(=O)(=O)c2cccc3nonc23)CC1	20µM*[single pt active]	10%	0%	>57
Nc1ncnc2c1nc(Br)n2[C@@H]1O[C@H]2COP(=O)(O)O[C@@H]2[C@H]1O	-8%	-2%	3%	>57
O=C(Nc1ccccc1)Nc1ccc(S(=O)(=O)N2CCCCC2)cc1	-23%	-2%	?	>57
O=C1c2ccccc2C(=O)c2c(NC3CCCCC3)ccc(Nc3ccc(S(=O)(=O)O)cc3)c21	-5%[5.75 µM]	-6%[5.75 µM]	-11%[8 µM]	>57
CS(=O)(=O)N(Cc1ccco1)CC(O)Cn1c2ccccc2c2ccccc21 (stereo not given)	87%	3%	10µM*	>57
O=c1cnc2cncnc2n1Cc1ccc(F)cc1	23%	-2%	?	>57
CCCC[C@@H]1C[C@H]1C(NC(=O)c1ccco1)c1ccccc1C(F)(F)F (stereo not given in full)	-18%	-4%	?	>57
O=C(CSc1nc2ccccc2c(=O)[nH]1)N1CCCCC1	4µM*[single pt active]	8%	2%	>57
C/C(=N\O)c1ccc2c3c([nH]c2c1)CCCC3	-9%	4%	10µM*	.
Cc1cccc(CNc2ccnc(-c3cccc(C#N)c3)n2)c1	29%	-3%	5µM*	>57
COCCNc1ncnc2ccc(-c3c(C)noc3C)cc12	14%	4%	?	>57
O=C1OCCC1Sc1nnc(-c2ccco2)o1 (stereo not given)	2%	-1%	-6%	6.5*
O=c1oc2ccccc2n1Cc1ccccc1Cl	4µM*	14%	?	>57
CCOC(=O)CN1C(=O)c2ccccc2C1=O	23%	-1%	-12%	>57
O=C(NCCN1C(=O)C2C3C=CC(C3)C2C1=O)N1CCCCC1 (stereo not given)	4µM*[single pt active]	13%	-7%	>57
SMILES	AmpC inh no det	AmpC det inh	Anthrax LT inh	SmPrx2 inh
CCOC(=O)c1c(C)n(CCOC)c2ccc(O)cc12	-10%	-2%	-1%	>57
Cc1nnc2ccc(N3CCC(C(N)=O)(N4CCCCC4)CC3)nn12	4µM*[single pt active]	12%	-6%	>57
Cn1cc(C(=O)c2ccc(Cl)cc2)cc1-c1nc2ccccc2n1C	35%	18%	13µM*	>57
CCOC(=O)C1CCCN(C(=O)c2ccc(CS(=O)(=O)Cc3ccccc3C)o2)C1 (stereo not given)	53%	-2%	?	>57
COc1ccc(O[C@H]2C=C[C@@H](c3ccccc3)O[C@H]2CO/N=C2/[C@H]3O[C@@H]3[C@@H](O)[C@H]3[C@H]2CCn2c(=O)n(-c4ccccc4)c(=O)n23)cc1	.	.	1%[1.6 µM]	.
CCOC(=O)C1CCN(C(c2cc(OC)c(OC)c(OC)c2)c2sc3nc(C)nn3c2O)CC1 (stereo not given)	10%	6%	16µM*	>57
Cc1ccc(OCc2nc(-c3ccccc3)no2)c(C)c1	-10%	3%	?	.
CCOC(=O)Cn1c(=O)oc2cc(S(=O)(=O)NCCCc3ccccc3)ccc21	0.32µM*[single pt active]	13%	?	>57
O=C(Cc1coc2cc3c(cc12)CCC3)OCc1cc(=O)n2c(n1)sc1ccccc12	10µM*	-1%	0%	>57
CN1CCN(C2=C(Cl)C(=O)N(c3ccc(Cl)c(Cl)c3)C2=O)CC1	-13%	-2%	7.9µM*	.
COc1ccc(C)cc1C(=O)CCC(=O)Nc1ccccc1N1CCOCC1	54%	-3%	16µM*	>57
COc1cccc(C2CC(c3ccccc3)Nc3nc(N)nn32)c1 (stereo not given)	4µM*[single pt active]	9%	4%	>57
O=C(N/N=C1/C[C@@H](O)[C@@H](O)[C@@H]2[C@@H]3C(=O)N(C4CCCCC4)C(=O)[C@H]3CC[C@@H]12)OCc1ccccc1	.	.	7%[8 µM]	.
Cc1ccc(NC(=O)CSc2nnc(Cn3c(=O)sc4ccccc43)n2C)cc1Cl	4µM*[single pt active]	8%	5%	>57
CCOC(=O)C1=C(C)N=c2s/c(=C/c3ccco3)c(=O)n2C1c1cccc(OC)c1 (stereo not given)	7.9µM*	6%	?	>57
O=C1c2ccccc2C(Nc2cccnc2)N1Cc1ccccc1Cl (stereo not given)	4µM*[single pt active]	12%	-15%	>57
CS(=O)(=O)c1sc2nc(-c3cccs3)cc(-c3ccccc3)c2c1N	10µM*[single pt active]	-4%	?	>57
CCOCCCNC(=O)CC1Oc2ccc(C)cc2NC1=O (stereo not given)	4µM*[single pt active]	12%	-7%	>57
CC(C)CNc1oc(-c2ccc(F)cc2)nc1C#N	4µM*[single pt active]	6%	?	>57
Cc1ccc(CSc2nnc(Cn3c(=O)sc4ccccc43)n2C)cc1	26%	6%	-9%	>57
O=c1cnc2cncnc2n1Cc1ccccc1Cl	3%	1%	?	>57
COc1ccc2[nH]cc(CCNc3ncncc3-c3ccccc3C)c2c1	11%	-4%	10µM*	>57
O=S(=O)(c1ccccc1)N1CCC2(CCCN(c3ccccn3)C2)CC1	21%	-3%	?	>57
CN(Cc1ccco1)c1ncncc1-c1cccc(NS(C)(=O)=O)c1	3%	8%	-5%	>57
Cc1ccc2c(c1)-c1c(cnn1CC(=O)Nc1ccccc1N1CCN(C)CC1)CO2	117%	8%	5µM*	>57
NC(=O)NC(N)=O	0%	12%	-17%	.

Compound activity (PubChem)
